From PubChem
This is a sample that favours compounds with a hit; in the whole collection about 3.1% have one here.
12-hLO inh = blocks human 12-lipoxygenase activity; purified 12-hLO, xylenol orange hydroperoxide absorbance; Potency, µM (doses to about 57.1 µM), for the others: top-dose activity change, negative = inhibition, most hits filed as inhibitors; 150,000 compounds, 0.12% hits; also: potency is read from the fitted curve at half-maximal effect; nearly all actives have a fitted effect of over 55% in size
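Lipoxygenase turnover measured by absorbance at 573 and 405 nm after Fe-XO development. Human 12hLO 150 nM, arachidonate 40 uM, pH 7.0 Hepes buffer with detergent; 15 min compound preincubation, 30 min reaction.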
PNC assembly inh = inhibitors of perinucleolar compartment assembly. PC3M PTB-GFP, PNC prevalence imaging, 16 h; stronger effect = lower value. activity change (PNC), negative = inhibition, % at 10 µM. 140,000 compounds, 3.1% hits;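 active = readout at or below -70, meaning at least 70% loss of cells showing the perinucleolar compartment, a nuclear body marking cancer cells; inconclusive = readout between -30 and a set limit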;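 also: plate controls were DMSO wells for no effect and camptothecin positive control wells for full effect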
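PC3M cells stably expressing PTB-GFP, 750–1000 cells/well, treated 16 h at 37 °C with compound (23 nl of library stock), in duplicate. After paraformaldehyde fixation and Hoechst stain, imaged at 20x; PNC prevalence scored by image analysis.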
ALOX15B inhib = blocks human 15-lipoxygenase 2 activity. O15296. Potency, µM (series often up to 57.1 µM), for inactives: at the top dose activity change, negative = inhibition, actives largely listed as inhibitors. 110,000 compounds, 0.56% hits. purified 15hLO-2, xylenol orange hydroperoxide absorbance; also: potency is read from the fitted curve at half-maximal effect; nearly all actives have a fitted effect of over 60% in size
Target sequence (O15296 whole entry, looked up): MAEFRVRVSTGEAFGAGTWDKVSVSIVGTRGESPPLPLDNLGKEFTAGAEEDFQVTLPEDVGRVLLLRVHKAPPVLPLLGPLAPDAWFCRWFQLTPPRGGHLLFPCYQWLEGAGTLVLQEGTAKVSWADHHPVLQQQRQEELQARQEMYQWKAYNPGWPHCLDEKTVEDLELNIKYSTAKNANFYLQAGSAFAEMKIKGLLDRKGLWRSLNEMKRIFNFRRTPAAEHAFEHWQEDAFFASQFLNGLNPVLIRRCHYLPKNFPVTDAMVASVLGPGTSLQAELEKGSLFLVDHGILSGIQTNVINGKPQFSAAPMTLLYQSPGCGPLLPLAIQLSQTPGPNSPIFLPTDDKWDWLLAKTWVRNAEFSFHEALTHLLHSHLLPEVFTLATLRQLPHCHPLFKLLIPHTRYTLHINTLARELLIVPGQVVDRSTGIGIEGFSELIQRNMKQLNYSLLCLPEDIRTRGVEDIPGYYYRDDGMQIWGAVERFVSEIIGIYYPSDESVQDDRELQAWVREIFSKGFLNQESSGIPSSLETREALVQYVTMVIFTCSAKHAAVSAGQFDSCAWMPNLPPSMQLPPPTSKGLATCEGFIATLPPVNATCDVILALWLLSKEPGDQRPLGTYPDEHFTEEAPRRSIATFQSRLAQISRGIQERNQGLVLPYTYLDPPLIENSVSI
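Purified human 15hLO-2 (50 nM final) preincubated with compounds 15 min at room temperature in 25 mM Hepes pH 7.5, 0.01% Triton X-100, then 45 uM arachidonic acid added for 90 min; hydroperoxide detected via ferrous/xylenol orange, 573/405 nm absorbance ratio.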
Active calls of the source: *; [ ] = dose if it differs, or a comment. Unless noted, calls follow the shape of the dose curve; as a rule, active = well fitted curve in the direction sought with a large enough effect; inconclusive = small, poorly fitted or top-dose-only effect, or another doubt; inactive = no such curve, though single readings can be large; an effect the other way counts as inactive or inconclusive. Unless noted, % is scaled to controls: 0 for no effect and ±100 for the full control effect.

For CCN1CCN(CCC(=O)Nc2ccccc2OC)CC1 the results were 12-hLO inh -5%, PNC assembly inh -8 and ALOX15B inhib 4%.
`Cn1c(CCCOc2ccc(Cl)cc2Cl)nnc1SCC(=O)Nc1cccc(F)c1` gave 12-hLO inh 0% and PNC assembly inh inconclusive.
For CCc1c2c(nc3ccc(OC)cc13)OC(CC)C2 (centres undefined) the results were 12-hLO inh 2% and ALOX15B inhib -1%.
`Cc1nn(-c2nc3ccccc3s2)c(C)c1Oc1ccccc1O` gave 12-hLO inh -12% and PNC assembly inh -100*.
COc1ccc(-n2c(=O)cnc3cnc(OC)nc32)cc1 was read as ALOX15B inhib -4%.
Screening CCN(CC)CCNC(=O)c1c(O)c2cc(OC)c(OC)cc2[nH]c1=O returned 12-hLO inh 6% and PNC assembly inh -119*.
Screening CCN1C(=O)N[C@@H](c2cccs2)C(C(=O)OC)=C1C returned 12-hLO inh 1%[11.4 µM].
COc1cccc(CSCC(=O)O)c1 was read as 12-hLO inh -2%[11.4 µM] and ALOX15B inhib -4%[11.4 µM].
For Cc1ccc(NC(=S)N(Cc2cccs2)Cc2cc3cccc(C)c3[nH]c2=O)cc1 the results were 12-hLO inh -1% and PNC assembly inh -22.
Screening Cc1cnc(CNc2cc(-c3ccccc3Cl)ncn2)cn1 returned ALOX15B inhib 0%.
Screening COc1ccc(N=Nc2cnc(C)nc2-c2ccccc2)cc1 returned 12-hLO inh -1%, PNC assembly inh -85* and ALOX15B inhib -9%[11.4 µM].
For O=C(O)[C@@H](O)[C@@H](O)[C@H](O)[C@H](O)CO the results were 12-hLO inh 2%[11.4 µM] and ALOX15B inhib -8%[11.4 µM].
For C=CCOc1ccc(C2NC(=S)NC(C)=C2C(=O)c2ccccc2)cc1OC (centres undefined) the results were 12-hLO inh -24% and PNC assembly inh 75.
`O=C(Nc1ccc2ccccc2c1)[C@@H]1C[C@H]1[C@@H](NP(=O)(c1ccccc1)c1ccccc1)c1ccccc1` gave 12-hLO inh -5%, PNC assembly inh -119* and ALOX15B inhib 22%.
For COc1ccc2c(c1OC)C(=O)OC2Nc1nc(-c2cc3ccccc3oc2=O)cs1 (centres undefined) the results were 12-hLO inh -3% and PNC assembly inh -7.
Screening CC(=O)c1c(C)nc(-c2ccc(Cl)cc2Cl)n1O returned 12-hLO inh -9% and PNC assembly inh -100*.
For CCN(CC)Cc1ccc(Nc2ccnc3cc(Cl)ccc23)cc1O the results were 12-hLO inh -3% and ALOX15B inhib -3%.
For N#Cc1c(NC(=O)/C=C/c2ccco2)sc2c1CCCC2 the results were 12-hLO inh -15% and PNC assembly inh -112*.
For COC(=O)c1ccc(C2C(C(=O)OC(C)C)=C(C)N=C3SCCC(=O)N32)cc1 (centres undefined) the results were 12-hLO inh -4%, PNC assembly inh -90* and ALOX15B inhib 2%.
For CCOC(=O)c1ccc(N/C=C/C(=O)c2ccc(OC)c(OC)c2)cc1 the results were 12-hLO inh -5%, PNC assembly inh inconclusive and ALOX15B inhib -8%.
For CCOC(=O)C1CCN(CC(O)COc2ccc(C(C)(C)CC)cc2)CC1 (centres undefined) the results were 12-hLO inh -9%, PNC assembly inh -81* and ALOX15B inhib 25%.
`CCC/C=C(\CCC)C(NS(=O)(=O)c1ccc(C(F)(F)F)cc1)c1ccc(C(=O)OC)cc1` (centres undefined) gave 12-hLO inh 0% and ALOX15B inhib -6%.
Screening S=C1Nc2ccccc2Sc2ccc(Cl)cc21 returned 12-hLO inh 0% and PNC assembly inh -6.
Cc1ccc(S(=O)(=O)N2CCC(=O)N(C(COCc3ccc(Cl)cc3)C(C)C)CC2)cc1 (centres undefined) was read as 12-hLO inh -11% and PNC assembly inh -119*.
`CCOc1ccccc1CNS(=O)(=O)c1ccc2[nH]c(=O)sc2c1` gave 12-hLO inh 2%, PNC assembly inh -107* and ALOX15B inhib -6%.
Screening COc1ccc2nc3cc(Cl)ccc3c(Nc3ccc(O)c(CN4CCN(C)CC4)c3)c2c1 returned 12-hLO inh 7%[11.4 µM] and ALOX15B inhib 1%[11.4 µM].
Cc1ncc(N=Nc2ccccc2Cl)c(-c2ccccc2)n1 was read as 12-hLO inh -1% and PNC assembly inh 29.
For Cc1ccc(-c2nc3ccccn3c2NC(=O)c2ccco2)cc1 the results were 12-hLO inh 5% and PNC assembly inh -20.
`CCC(=O)c1ccc(OCC(O)Cn2c(C)nc3ccccc32)cc1` (centres undefined) gave 12-hLO inh 0%, PNC assembly inh -121* and ALOX15B inhib 8%.
`OC(CNCc1ccccc1)Cn1ccc2ccccc21` (centres undefined) gave 12-hLO inh 0% and PNC assembly inh 47.
Screening CN(C)Cc1ccccc1-c1nc(NCc2cccs2)c2ccccc2n1 returned ALOX15B inhib 13%.
For CC[C@H](c1ccc(O)cc1)[C@@H](CC)c1ccc(O)cc1 the results were 12-hLO inh -20%[25.6 µM] and ALOX15B inhib 10µM*.
CC1=NN(c2ccc(S(=O)(=O)O)cc2)C(=O)/C1=C\c1ccc(Cl)cc1 was read as 12-hLO inh 1%[11.4 µM] and ALOX15B inhib -11%[11.4 µM].
For COc1ccc(NC(=O)C(=O)NNC(=O)c2cccs2)c(OC)c1 the results were 12-hLO inh -3%, PNC assembly inh 6 and ALOX15B inhib -7%.
COC(=O)[C@@]1(Cc2ccc(OC)cc2)[C@H]2c3cc(C(=O)N(C)C)n(Cc4cc(C)n(C)n4)c3C[C@H]2CN1C(=O)c1ccccc1 was read as 12-hLO inh -6% and ALOX15B inhib 7%.
Screening NNC(=O)C12CC3CC(C1)CC(n1ncnn1)(C3)C2 returned 12-hLO inh -1% and PNC assembly inh 8.
O=C(CNS(=O)(=O)/C=C/c1ccccc1)OCC(=O)N1CCC(Cc2ccccc2)CC1 was read as 12-hLO inh -2%, PNC assembly inh -107* and ALOX15B inhib -2%.
For Fc1ccc(COc2ccccc2CNCc2ccncc2)cc1 the results were 12-hLO inh 3% and PNC assembly inh inconclusive.
`CC(=O)N1C(=O)C2(C(C#N)=C(N)Oc3cc(C)oc(=O)c32)c2ccccc21` (centres undefined) gave 12-hLO inh -3%, PNC assembly inh -115* and ALOX15B inhib 0%.
`COc1ccc(N2C=C3C(=O)C(C)(OC(=O)C4CCCC4)C(=O)C=C3C=C2c2ccsc2)cc1` (centres undefined) gave 12-hLO inh -17%[11.4 µM].
Screening CCCCc1nc2ccccc2c(NC(=O)CNC(C)(C)C)c1CCC returned 12-hLO inh -7%, PNC assembly inh 36 and ALOX15B inhib 27%.
